Data: the supplement of paper PMC10849652
About 8,800 targets were measured; listed, in parts, are those with a hit and a random draw of the rest. About 0.5% of all pairs of compound and target were hits.

The targets below were run with CC1=C(SC2=C1C(=N[C@H](C3=NN=C(N32)C)CC(=O)N)C4=CC=C(C=C4)Cl)C (assay: log2 fold change, soluble protein after heating vs DMSO (PISA); higher = thermal stabilisation; K562 lysate, 10 uM; active = over 0.2 and 3.5 SD of the protein, either way, in both replicates (recomputed)).
In short: (§1)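 K562 pellets were dounce-homogenised in PBS pH 7.4 with 1 mM MgCl2, and the crude extract at 1 mg/mL protein was treated with 10 μM compound for 30 min. Aliquots were heated for 3 min across 48°C-58°C, pooled, and brought to 0.5% NP-40 at 4°C; soluble protein was the supernatant after 21,000xg for 90 min. Soluble protein was quantified by TMTpro 16plex LC-MS/MS with channel sums equalised, and reported as log2 fold change in thermal stability against DMSO controls, with values from duplicates.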

Sequence of UniProt Q06547 (Q06547 whole entry, looked up): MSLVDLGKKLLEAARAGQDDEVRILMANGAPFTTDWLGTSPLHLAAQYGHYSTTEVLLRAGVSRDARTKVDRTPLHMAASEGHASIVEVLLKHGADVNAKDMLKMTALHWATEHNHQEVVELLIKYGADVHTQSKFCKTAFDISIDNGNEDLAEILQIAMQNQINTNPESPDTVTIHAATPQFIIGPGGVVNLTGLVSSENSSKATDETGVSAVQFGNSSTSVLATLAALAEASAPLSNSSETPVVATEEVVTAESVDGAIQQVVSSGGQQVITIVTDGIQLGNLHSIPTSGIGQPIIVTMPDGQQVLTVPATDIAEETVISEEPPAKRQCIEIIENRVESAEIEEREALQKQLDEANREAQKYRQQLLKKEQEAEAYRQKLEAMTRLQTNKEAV
Sequence of UniProt Q9NYQ8 (Q9NYQ8 whole entry, looked up): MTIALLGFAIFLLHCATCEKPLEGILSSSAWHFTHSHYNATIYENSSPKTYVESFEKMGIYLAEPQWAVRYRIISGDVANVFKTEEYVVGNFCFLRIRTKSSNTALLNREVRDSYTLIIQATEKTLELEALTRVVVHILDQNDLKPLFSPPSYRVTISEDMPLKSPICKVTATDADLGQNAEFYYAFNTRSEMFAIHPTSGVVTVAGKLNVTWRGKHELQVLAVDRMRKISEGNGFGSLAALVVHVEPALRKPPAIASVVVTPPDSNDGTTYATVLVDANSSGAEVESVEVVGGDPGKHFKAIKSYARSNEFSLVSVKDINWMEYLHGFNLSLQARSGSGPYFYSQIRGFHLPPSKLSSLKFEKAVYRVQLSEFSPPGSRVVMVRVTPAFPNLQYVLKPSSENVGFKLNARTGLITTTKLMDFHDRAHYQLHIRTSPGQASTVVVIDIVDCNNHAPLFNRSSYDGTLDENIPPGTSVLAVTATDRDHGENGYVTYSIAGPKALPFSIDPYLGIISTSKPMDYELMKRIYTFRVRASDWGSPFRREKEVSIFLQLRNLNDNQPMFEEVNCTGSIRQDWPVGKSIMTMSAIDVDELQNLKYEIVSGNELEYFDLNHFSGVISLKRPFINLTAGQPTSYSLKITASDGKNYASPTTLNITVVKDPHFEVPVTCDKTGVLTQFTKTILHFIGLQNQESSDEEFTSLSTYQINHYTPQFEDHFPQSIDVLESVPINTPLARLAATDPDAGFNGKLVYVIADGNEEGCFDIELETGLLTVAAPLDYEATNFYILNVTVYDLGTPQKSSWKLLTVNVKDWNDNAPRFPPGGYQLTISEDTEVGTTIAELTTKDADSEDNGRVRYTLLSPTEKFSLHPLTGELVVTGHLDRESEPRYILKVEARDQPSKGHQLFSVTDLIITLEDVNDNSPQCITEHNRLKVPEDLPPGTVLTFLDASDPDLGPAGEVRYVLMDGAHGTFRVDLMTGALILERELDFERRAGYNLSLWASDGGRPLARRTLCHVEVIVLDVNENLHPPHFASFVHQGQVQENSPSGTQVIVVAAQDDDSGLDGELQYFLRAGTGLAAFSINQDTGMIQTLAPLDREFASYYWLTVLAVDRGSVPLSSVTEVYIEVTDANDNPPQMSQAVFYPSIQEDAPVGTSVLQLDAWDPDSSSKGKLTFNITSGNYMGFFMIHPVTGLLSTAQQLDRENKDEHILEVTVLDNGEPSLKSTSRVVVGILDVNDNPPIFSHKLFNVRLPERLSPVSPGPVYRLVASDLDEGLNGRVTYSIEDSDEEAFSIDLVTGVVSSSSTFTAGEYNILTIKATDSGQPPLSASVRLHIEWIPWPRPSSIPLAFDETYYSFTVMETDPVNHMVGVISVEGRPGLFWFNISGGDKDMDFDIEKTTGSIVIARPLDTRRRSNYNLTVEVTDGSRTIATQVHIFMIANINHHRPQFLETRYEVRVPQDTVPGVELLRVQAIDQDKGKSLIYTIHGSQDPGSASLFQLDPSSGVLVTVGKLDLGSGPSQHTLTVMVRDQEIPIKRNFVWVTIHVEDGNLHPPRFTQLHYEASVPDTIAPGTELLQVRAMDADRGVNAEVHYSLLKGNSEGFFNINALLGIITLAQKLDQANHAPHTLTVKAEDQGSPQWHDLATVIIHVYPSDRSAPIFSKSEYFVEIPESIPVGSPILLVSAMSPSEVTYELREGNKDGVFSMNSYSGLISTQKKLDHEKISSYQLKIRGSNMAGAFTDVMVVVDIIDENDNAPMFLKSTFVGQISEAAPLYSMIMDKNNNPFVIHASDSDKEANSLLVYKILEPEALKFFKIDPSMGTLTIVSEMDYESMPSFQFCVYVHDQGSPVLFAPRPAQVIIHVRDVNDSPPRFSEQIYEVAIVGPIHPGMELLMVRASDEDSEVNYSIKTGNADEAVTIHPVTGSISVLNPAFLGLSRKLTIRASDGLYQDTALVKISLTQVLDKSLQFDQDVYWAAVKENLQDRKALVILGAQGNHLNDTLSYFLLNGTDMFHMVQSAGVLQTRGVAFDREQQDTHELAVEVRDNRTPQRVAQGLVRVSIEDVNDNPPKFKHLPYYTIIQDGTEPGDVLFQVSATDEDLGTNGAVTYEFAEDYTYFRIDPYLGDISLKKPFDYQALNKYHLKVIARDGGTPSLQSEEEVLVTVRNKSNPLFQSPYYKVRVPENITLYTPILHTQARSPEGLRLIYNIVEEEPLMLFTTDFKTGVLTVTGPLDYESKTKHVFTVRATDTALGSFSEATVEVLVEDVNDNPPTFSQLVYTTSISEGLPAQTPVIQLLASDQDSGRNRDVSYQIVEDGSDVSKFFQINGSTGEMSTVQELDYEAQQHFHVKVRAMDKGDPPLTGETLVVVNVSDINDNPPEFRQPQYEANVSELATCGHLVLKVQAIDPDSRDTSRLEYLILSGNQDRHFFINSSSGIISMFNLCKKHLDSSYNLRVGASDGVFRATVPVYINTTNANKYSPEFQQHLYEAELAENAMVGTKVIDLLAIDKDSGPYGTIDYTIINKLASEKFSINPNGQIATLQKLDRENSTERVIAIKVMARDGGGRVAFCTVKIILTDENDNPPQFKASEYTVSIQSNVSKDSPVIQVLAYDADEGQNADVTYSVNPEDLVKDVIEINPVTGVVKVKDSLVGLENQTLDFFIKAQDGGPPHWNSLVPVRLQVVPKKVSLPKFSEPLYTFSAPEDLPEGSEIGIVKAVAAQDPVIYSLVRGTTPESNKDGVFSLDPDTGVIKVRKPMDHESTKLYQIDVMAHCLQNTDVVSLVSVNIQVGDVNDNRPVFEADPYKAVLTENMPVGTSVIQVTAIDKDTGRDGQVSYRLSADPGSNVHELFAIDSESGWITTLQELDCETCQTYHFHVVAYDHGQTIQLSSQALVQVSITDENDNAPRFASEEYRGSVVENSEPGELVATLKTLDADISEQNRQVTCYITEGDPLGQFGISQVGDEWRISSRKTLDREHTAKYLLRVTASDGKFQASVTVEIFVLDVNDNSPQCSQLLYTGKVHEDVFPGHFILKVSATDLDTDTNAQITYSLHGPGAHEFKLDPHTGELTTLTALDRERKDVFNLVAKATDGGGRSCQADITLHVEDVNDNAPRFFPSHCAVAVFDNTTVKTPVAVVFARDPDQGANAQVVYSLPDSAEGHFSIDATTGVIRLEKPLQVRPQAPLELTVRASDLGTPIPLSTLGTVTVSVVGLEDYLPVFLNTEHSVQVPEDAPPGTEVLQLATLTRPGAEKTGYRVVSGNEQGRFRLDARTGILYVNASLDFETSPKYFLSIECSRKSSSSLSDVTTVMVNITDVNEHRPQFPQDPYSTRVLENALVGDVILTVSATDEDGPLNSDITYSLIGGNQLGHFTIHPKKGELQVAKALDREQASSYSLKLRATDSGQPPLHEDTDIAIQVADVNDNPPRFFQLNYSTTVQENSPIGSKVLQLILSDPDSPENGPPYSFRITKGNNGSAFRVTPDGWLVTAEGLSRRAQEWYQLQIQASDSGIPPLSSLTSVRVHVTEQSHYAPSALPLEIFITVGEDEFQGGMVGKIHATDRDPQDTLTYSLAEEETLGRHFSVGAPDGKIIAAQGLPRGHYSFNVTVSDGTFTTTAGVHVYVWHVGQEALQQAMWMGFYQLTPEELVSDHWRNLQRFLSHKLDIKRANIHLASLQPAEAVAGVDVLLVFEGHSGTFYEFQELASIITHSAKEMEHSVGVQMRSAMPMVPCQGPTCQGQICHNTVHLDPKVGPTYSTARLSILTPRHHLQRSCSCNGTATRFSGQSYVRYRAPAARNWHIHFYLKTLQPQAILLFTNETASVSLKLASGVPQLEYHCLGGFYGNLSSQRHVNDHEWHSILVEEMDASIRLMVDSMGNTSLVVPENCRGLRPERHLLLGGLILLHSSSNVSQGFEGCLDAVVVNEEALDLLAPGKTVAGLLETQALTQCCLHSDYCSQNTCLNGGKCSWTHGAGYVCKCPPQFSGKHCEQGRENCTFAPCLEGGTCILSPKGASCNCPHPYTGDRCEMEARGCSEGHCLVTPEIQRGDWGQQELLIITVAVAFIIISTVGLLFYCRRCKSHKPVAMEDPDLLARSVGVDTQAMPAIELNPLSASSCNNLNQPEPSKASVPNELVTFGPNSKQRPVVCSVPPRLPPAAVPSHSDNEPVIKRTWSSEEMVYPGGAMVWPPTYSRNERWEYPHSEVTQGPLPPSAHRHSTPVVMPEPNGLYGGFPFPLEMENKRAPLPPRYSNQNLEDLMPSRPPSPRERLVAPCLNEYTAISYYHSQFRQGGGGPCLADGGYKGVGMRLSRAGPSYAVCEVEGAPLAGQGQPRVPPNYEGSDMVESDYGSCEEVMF
Sequence of UniProt P0C2W1 (P0C2W1 whole entry, looked up): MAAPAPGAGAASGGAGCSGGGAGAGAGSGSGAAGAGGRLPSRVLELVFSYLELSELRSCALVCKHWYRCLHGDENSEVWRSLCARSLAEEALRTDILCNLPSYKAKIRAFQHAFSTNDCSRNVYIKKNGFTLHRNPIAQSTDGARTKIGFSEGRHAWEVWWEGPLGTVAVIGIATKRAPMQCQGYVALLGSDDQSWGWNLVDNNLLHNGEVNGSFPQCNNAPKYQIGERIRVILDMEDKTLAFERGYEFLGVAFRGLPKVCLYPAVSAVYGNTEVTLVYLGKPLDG

How did the log2 fold change turn out when GBA2 (UniProt Q9HCG7) was run?
Its log2 fold change is 0.062 (inactive).

EHHADH (UniProt Q08426) was tested. Which log2 fold change did it give?
Its log2 fold change is -0.143 (inactive).

Which log2 fold change does the source give for GART (UniProt C9JZG2) here?
Its log2 fold change is 0.086 (inactive).

How did the log2 fold change turn out when EPN2 (UniProt I3L356) was run?
Its log2 fold change is -0.062 (inactive).

Which log2 fold change does the source give for FOXJ2 (UniProt Q9P0K8) here?
The log2 fold change was 0.06 (inactive).

For DYRK1A isoform 2 (UniProt Q13627), which log2 fold change is on record?
The log2 fold change was -0.028 (inactive).

How did the log2 fold change turn out when EPS8L2 (UniProt Q9H6S3) was run?
The log2 fold change was -0.09 (inactive).

For FBXO45 (UniProt P0C2W1), which log2 fold change is on record?
The log2 fold change was -0.177 (inactive).

With DTWD1 (UniProt Q8N5C7) as the target, how does the log2 fold change read?
Its log2 fold change is 0.075 (inactive).

For ESRRB isoform 1 (UniProt O95718), which log2 fold change is on record?
The log2 fold change was 0.109 (inactive).

ERG28 (UniProt Q9UKR5) was tested. Which log2 fold change did it give?
The log2 fold change was -0.053 (inactive).

Which log2 fold change does the source give for DST isoform 3 (UniProt Q03001) here?
Its log2 fold change is -0.033 (inactive).

How did the log2 fold change turn out when ERCC4 (UniProt Q92889) was run?
The log2 fold change was 0.036 (inactive).

Which log2 fold change does the source give for GABPB1 (UniProt Q06547) here?
The log2 fold change was -0.013 (inactive).

FOXL2 (UniProt P58012) was tested. Which log2 fold change did it give?
The log2 fold change was 0.129 (inactive).

For GAA (UniProt P10253), which log2 fold change is on record?
Its log2 fold change is -0.077 (inactive).

How did the log2 fold change turn out when EIF2AK1 (UniProt Q9BQI3) was run?
The log2 fold change was -0.035 (inactive).

For GDE1 (UniProt Q9NZC3), which log2 fold change is on record?
Its log2 fold change is -0.076 (inactive).

GAMT (UniProt Q14353) was tested. Which log2 fold change did it give?
The log2 fold change was -0.083 (inactive).

For FLT4 (UniProt P35916), which log2 fold change is on record?
Its log2 fold change is -0.04 (inactive).

How did the log2 fold change turn out when FAT2 (UniProt Q9NYQ8) was run?
Its log2 fold change is 0.092 (inactive).

G6PD isoform 2 (UniProt P11413) was tested. Which log2 fold change did it give?
Its log2 fold change is -0.002 (inactive).

What follows are targets tested with CC1=C2C(=CC=C1)N=C(N(C2=O)C3=CC=CC=C3C)CN4C=NC5=C(N=CN=C54)N in the same assay as above.
In short: as §1

How did the log2 fold change turn out when ELAVL4 (UniProt P26378) was run?
Its log2 fold change is 0.018 (inactive).

With FAM111A (UniProt Q96PZ2) as the target, how does the log2 fold change read?
Its log2 fold change is -0.008 (inactive).

With FBXO45 (UniProt P0C2W1) as the target, how does the log2 fold change read?
The log2 fold change was -0.004 (inactive).

Which log2 fold change does the source give for DTWD1 (UniProt Q8N5C7) here?
The log2 fold change was -0.004 (inactive).

FAM204A (UniProt Q9H8W3) was tested. Which log2 fold change did it give?
The log2 fold change was -0.102 (inactive).

For ERCC4 (UniProt Q92889), which log2 fold change is on record?
Its log2 fold change is 0.043 (inactive).

How did the log2 fold change turn out when GABPB1 (UniProt Q06547) was run?
The log2 fold change was -0.04 (inactive).

With GAA (UniProt P10253) as the target, how does the log2 fold change read?
Its log2 fold change is -0.157 (inactive).

How did the log2 fold change turn out when FTSJ1 isoform 2 (UniProt Q9UET6) was run?
Its log2 fold change is -0.089 (inactive).

With EIF2AK1 (UniProt Q9BQI3) as the target, how does the log2 fold change read?
The log2 fold change was -0.007 (inactive).

With GC isoform 3 (UniProt P02774) as the target, how does the log2 fold change read?
The log2 fold change was 0.007 (inactive).

Which log2 fold change does the source give for FAM76B (UniProt Q5HYJ3) here?
Its log2 fold change is 0.066 (inactive).

For GAMT (UniProt Q14353), which log2 fold change is on record?
The log2 fold change was -0.002 (inactive).

How did the log2 fold change turn out when FLT4 (UniProt P35916) was run?
Its log2 fold change is -0.031 (inactive).

FAT2 (UniProt Q9NYQ8) was tested. Which log2 fold change did it give?
The log2 fold change was 0.104 (inactive).

With G6PD isoform 2 (UniProt P11413) as the target, how does the log2 fold change read?
Its log2 fold change is 0.011 (inactive).
